# Measured values: PubChem BioAssay AID602476 (National Center for Advancing Translational Sciences (NCATS), 2012)
# Records with an inconclusive call do not appear. Unmarked numbers belong to inactive results. The source made the active and inactive calls. The call rests on the fitted dose curve; in most records, active means well fitted activation curve with a large enough effect; inconclusive means small, poorly fitted or top-dose-only effect; inactive means flat fitted curve, though single readings scatter.
# Assay: FLuc inhibitory activity for the follow-up compounds in a cell-based translational read-through assay
# Details: GripTite 293 FLucUGA read-through, luminescence, 48 h; series mostly up to 38.3 µM; activation (read-through/stabilization): at the top concentration
# Source text: NCGC Assay Overview: Firefly (Photinus pyralis) luciferase is one of the most commonly used transcriptional reporters. It is considered one of the more dynamically responsive reporters - that is, responsive to changes in reporter transcription - as it requires no post-translational modifications and is enzymatically active directly after protein synthesis (Wood, 1998). With no endogenous expression in mammalian cells and without the requirement of external excitation, it offers very little background signal, thus generally providing excellent signal to background for most assays. Previous profiling work to determine the prevalence of compounds that affect FLuc enzymatic activity (PubChem AID 411) identified that ~3% of the MLSMR library (then at ~72K) inhibited FLuc (Auld et al., 2008). […] Of the compounds identified in this profile that inhibited FLuc, 151 compounds were selected for further analysis, in an effort to better understand their mode of inhibiting FLuc. The assay described here was to determine the activity of the compounds in a cell-based firefly luciferase reporter gene assay originally designed to identify compounds that enchanced translational read-through of a FLuc cDNA that contained a premature stop codon (Auld et al., 2009; Auld et al., 2010). Compounds that enhance translational read-through or compounds that stabilize FLuc intracellularly are identified as active compounds in the assay.
# NCGC Assay Protocol Summary: Reagents: Transient transfection of FlucUGA construct: TransFast Transfection Reagent (Promega #E2431); FLucUGA construct (refer to Auld et al., 2009) #GripTite 293 MSR Cell Line (Invitrogen #R795-07) #Complete growth media: DMEM (Invitrogen #11965), 10% HIFBS, 0.1mM MEM NEAA, 5mL/L pen-strep (of 5000U/mL stock), 600ug/mL Geneticin #Assay media: DMEM without phenol red (Invitrogen #21063), 5% charcoal-stripped HIFBS (Hyclone #SH30071.03), 0.1mM MEM NEAA In-house detection reagent: 300mM Tris-HCl, 300mM Trizma base, 300mM MgCl, 1% Triton-X100, 5mM DTT, 500uM Coenzyme A trilithium salt (Sigma #C3019),450uM ATP (Sigma #A7699), 1mM D-luciferin sodium salt monohydrate (Biosynth #L8240) Control compounds used were two known firefly luciferase inhibitors (3-(5-(3-chlorophenyl)-1,2,4-oxadiazol-3-yl)benzoic acid and 5-(2-fluorophenyl)-3-phenyl-1,2,4-oxadiazole), and DMSO. Assay Summary: Transient transfection of FlucUGA construct: Day 1: GripTite cells were plated in T175 flasks at a density of 1.75 x 10^7 cells/T175 flask in complete growth media without Geneticin and allowed to grow ON in a 37 degrees Celsius incubator. Day 2: Cells in T175 flask were transfected - with 10ug of DNA and 30uL Transfast in 12mL complete growth media without serum and without Geneticin for 4 hours at 37 degrees Celsius. After incubation, cells were trypsinized, spun down, and resuspended to a concentration of 3.3 x 10^5 cells/mL in assay media. 6uL of cells in assay buffer were dispensed at 2000cells/well (3.3 x 10^5 cells/mL) into Greiner solid-white TC-treated 1536-well plates using a Multidrop Combi (Thermo Fisher Scientific). Plates were incubated for one hour at 37 degree Celsius, 95% humidity, 5% CO2. These assay plates were then treated with 23nL of compound or DMSO using a Kalypsys pin tool, which allows for delivery of a 12-point titration of each compound to the assay plate, with a final compound concentration ranging from approximately ~38uM to 0.2nM. Assay plates were then incubated for 48 hours. After incubation, plates were washed three times with DPBS (7uL/well). After the third wash, 6uL of DPBS was added to each well. 3uL of 3X luciferase detection reagent was then added to each well using a flying reagent dispenser (FRD). After a 15 minute incubation to allow for cell lysis, luciferase activity was measured using a ViewLux CCD imager (PerkinElmer), with an average exposure time of 2-12 seconds.
Compound,activation (read-through/stabilization),Potency
CC(=O)Nc1cccc(C(=O)Nc2ccccc2C(=O)O)c1,6.03%,
COc1ccccc1C(=O)Nc1ccc(C(=O)Nc2ccccc2C(=O)O)cc1,-1.15%,
Cc1ccc(C(=O)Nc2cccc(C(=O)O)c2)cc1S(=O)(=O)N1CCCCC1,,0.895 µM (active)
CC(C)c1ccc(C(=O)Nc2ccc(-c3nc4ccccc4s3)c(Cl)c2)cc1,-5.34%,
Cc1ccc(S(=O)(=O)N2CCOCC2)cc1C(=O)Nc1ccccc1C(=O)O,0.541%,
O=C(O)c1cccc(NC(=O)c2ccccc2NC(=O)c2ccco2)c1,3.39%,
O=C(Nc1ccccc1C(=O)O)c1cc(S(=O)(=O)Nc2cccc(F)c2)ccc1Cl,-1.78%,
CC(C)(C)NC(=O)c1ccccc1-c1nc2ccccc2s1,0.938%,
CCCC(=O)Nc1nc2ccc(OCC)cc2s1,,12.6 µM (active)
Nc1ccc(-c2nc3cc(N)ccc3s2)cc1,,14.2 µM (active)
O=C(O)c1ccc(NC(=O)c2cc(S(=O)(=O)N3CCCCC3)c(Cl)cc2Cl)cc1,-2.05%,
COc1ccc(-c2nc3ccccc3s2)cc1NC(=O)c1ccc(F)cc1,-1.05%,
Nc1ccccc1C(=O)Nc1cccc(C(=O)O)c1,,28.3 µM (active)
CC(C)C(=O)Nc1cccc(C(=O)Nc2ccccc2C(=O)O)c1,-3.96%,
O=C(Nc1ccccc1C(=O)O)c1cccc(S(=O)(=O)Nc2ccc(Br)cc2)c1,4.63%,
O=C(COC(=O)c1ccccc1[N+](=O)[O-])c1ccc2c(c1)OCO2,6.01%,
Nc1ccccc1-c1nc2ccccc2s1,,17.9 µM (active)
Nc1ccc(-c2nc3ccc(C(=O)O)cc3s2)cc1,,0.283 µM (active)
Oc1ccc(-c2nc3ccccc3s2)c(O)c1,,10 µM (active)
O=C(Nc1ccccc1C(=O)O)c1cccc(S(=O)(=O)N2CCCC2)c1,-0.636%,

Compound,activation (read-through/stabilization),Potency
Cc1ccc(C(=O)Nc2ccc(C(=O)O)cc2)cc1S(=O)(=O)Nc1ccccc1,-7.51%,
Nc1ccc(C(=O)Nc2ccccc2C(=O)O)cc1,18.7%,
O=C(O)c1cccc(NC(=O)c2ccc(Cl)c(S(=O)(=O)N3CCCCCC3)c2)c1,,0.711 µM (active)
Cc1ccc(S(=O)(=O)N2CCN(C(=O)c3ccccc3-c3nc4ccccc4s3)CC2)c(C)c1,14.9%,
c1ccc2sc(-c3ccc4c(c3)OCO4)nc2c1,,1.26 µM (active)
CN(C)S(=O)(=O)c1ccc(C(=O)Nc2ccccc2C(=O)O)cc1,-3.39%,
O=C(O)c1cccc(NC(=O)c2ccc(S(=O)(=O)c3ccccc3)cc2)c1,19.9%,
COc1ccc2nc(NC(=O)CCc3nc(-c4ccccc4F)no3)sc2c1,2.69%,
O=C(Nc1ccccc1-c1nc2ccccc2s1)c1cccnc1,6.24%,
COc1ccc(-c2cccc(C(=O)Nc3cccc(C(=O)O)c3)c2)cc1,,11.3 µM (active)
COc1cccc(OC)c1C(=O)Nc1cccc(C(=O)Nc2cccc(C(=O)O)c2)c1,4.55%,
O=C(Nc1ccccc1C(=O)O)c1cccc(NC(=O)c2ccc(Br)o2)c1,-0.434%,
O=C(Nc1ccccc1C(=O)O)c1ccc(NC(=O)C2CCCCC2)cc1,2.48%,
O=C(Nc1c(Cl)cc(Cl)cc1-c1nc2ccccc2s1)c1ccc(Br)o1,,3.18 µM (active)
O=C(Cc1ccc(Cl)cc1)Nc1cccc(C(=O)Nc2ccccc2C(=O)O)c1,1.99%,
CCOc1ccc2nc(NC(=O)c3cccnc3)sc2c1,,14.2 µM (active)
CCOc1ccc2nc(NC(=O)c3ccoc3C)sc2c1,,1.79 µM (active)
COc1c(C)cccc1C(=O)Nc1ccc(-c2nc3ccccc3s2)c(Cl)c1,3.17%,
Cc1ccc(C(=O)Nc2cccc(C(=O)O)c2)cc1,,4.49 µM (active)
Cc1ccc2nc(-c3ccc(N)cc3)sc2c1,,0.04 µM (active)
